What all share (parameters): scale not given: direction of the effect not stated beside the values
Experiment [1] addresses Protein translocase subunit SecA (Escherichia coli (strain K12)) (UniProt P10408). In words: Assay to Identify E. coli SecA ATPase Inhibitors. Particulars: 30 µM. The format is functional.
Experiment [2] concerns the target T1, Ubiquitin-activating enzyme e1, putative (Leishmania donovani (strain BPK282A1)) (UniProt E9BSI1).
T1 sequence (whole entry): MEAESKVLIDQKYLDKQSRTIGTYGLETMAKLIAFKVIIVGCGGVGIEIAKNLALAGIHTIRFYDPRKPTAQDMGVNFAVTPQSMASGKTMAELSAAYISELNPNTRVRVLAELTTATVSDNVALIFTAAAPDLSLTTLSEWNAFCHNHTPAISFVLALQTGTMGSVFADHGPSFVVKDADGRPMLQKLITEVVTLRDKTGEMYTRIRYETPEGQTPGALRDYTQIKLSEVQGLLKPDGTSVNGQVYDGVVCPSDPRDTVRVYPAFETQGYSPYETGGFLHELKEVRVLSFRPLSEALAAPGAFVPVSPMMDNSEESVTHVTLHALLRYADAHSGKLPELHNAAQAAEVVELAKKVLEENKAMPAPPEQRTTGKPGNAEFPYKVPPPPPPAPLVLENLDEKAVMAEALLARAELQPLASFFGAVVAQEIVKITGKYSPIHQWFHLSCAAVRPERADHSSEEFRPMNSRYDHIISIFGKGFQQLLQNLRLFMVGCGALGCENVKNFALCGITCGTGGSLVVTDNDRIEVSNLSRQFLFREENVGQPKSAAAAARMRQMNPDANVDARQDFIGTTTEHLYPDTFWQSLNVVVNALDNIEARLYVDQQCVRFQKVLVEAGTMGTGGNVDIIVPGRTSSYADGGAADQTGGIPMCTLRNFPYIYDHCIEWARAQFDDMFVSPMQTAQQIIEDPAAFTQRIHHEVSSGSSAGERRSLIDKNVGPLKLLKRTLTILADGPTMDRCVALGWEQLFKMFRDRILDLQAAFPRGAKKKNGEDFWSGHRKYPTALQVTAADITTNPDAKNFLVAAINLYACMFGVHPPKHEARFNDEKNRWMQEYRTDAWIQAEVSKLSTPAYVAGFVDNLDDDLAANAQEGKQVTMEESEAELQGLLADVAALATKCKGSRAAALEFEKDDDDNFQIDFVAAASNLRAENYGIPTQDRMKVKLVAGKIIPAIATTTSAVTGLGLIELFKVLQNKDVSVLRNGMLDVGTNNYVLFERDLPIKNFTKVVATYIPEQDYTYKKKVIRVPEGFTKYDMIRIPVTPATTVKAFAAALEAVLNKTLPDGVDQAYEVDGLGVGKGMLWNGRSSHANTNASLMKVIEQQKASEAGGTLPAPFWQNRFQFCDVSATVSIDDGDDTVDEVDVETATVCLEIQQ
Briefly: Leishmania donovani Ubiquitin Activating Enzyme (LdE1). Particulars: 30 µM. The format is functional.

Experiment [3] concerns the target AMP-activated protein kinase, AMPK (Homo sapiens) (UniProt P54646+O43741+P54619+Q9UGJ0+Q9Y478+Q13131+Q9UGI9). Briefly: AMP-dependent Kinase enzyme assay. An in vitro enzyme assay that detects ADP turnover that is directly proportional to AMPK activity. This uses naive AMPK that is activated during the assay with MK-8722. Particulars: 30 µM. The format is functional.

Experiment [4] deals with Sialic acid-binding Ig-like lectin 9 (Homo sapiens) (UniProt Q9Y336). In words: Hs-Siglec9 ALPHAscreen SOP 20170721. The settings on record: 10 µM.
Sequence of Sialic acid-binding Ig-like lectin 9 (Homo sapiens) (Q9Y336 whole entry): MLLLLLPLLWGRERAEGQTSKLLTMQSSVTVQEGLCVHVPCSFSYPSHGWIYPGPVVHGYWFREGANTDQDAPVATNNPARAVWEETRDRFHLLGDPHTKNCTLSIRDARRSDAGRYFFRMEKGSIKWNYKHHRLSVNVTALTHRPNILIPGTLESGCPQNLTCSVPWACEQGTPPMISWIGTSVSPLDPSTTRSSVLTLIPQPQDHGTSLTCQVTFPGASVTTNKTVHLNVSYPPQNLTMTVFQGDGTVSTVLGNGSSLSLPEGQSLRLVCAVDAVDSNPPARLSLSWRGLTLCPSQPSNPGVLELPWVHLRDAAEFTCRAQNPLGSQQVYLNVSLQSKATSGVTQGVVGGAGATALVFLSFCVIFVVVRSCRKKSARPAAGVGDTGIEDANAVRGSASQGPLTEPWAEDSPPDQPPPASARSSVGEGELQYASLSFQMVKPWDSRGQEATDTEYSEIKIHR
Another experiment concerns Trypanosoma cruzi. Briefly: Trypanosoma cruzi phosphomannomutase and mannose-1-phosphate guanylyltransferase assay. The format is functional. Particulars: 10 µM.
Experiment [5] concerns the target T2, Arginase-2, mitochondrial (Homo sapiens) (UniProt P78540).
T2 sequence (whole entry): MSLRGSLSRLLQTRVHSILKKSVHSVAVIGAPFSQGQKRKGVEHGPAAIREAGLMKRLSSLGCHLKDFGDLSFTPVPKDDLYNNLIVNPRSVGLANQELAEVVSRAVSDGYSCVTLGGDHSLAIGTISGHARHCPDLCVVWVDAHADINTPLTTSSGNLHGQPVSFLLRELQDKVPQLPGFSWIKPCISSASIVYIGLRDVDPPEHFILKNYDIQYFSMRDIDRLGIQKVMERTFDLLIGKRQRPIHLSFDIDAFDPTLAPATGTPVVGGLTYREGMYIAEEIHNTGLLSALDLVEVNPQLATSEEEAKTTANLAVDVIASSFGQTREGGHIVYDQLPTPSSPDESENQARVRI
Briefly: in vitro enzyme assay to detect the production of urea directly proportional to the activity of Arginase II. Note: in the data most compounds retested in dose-response had high values. The settings on record: 33.3 µM. The format is functional.

The target of experiment [6] is T3, Proteasome subunit beta (Trypanosoma cruzi) (UniProt O96673).
T3 sequence (whole entry): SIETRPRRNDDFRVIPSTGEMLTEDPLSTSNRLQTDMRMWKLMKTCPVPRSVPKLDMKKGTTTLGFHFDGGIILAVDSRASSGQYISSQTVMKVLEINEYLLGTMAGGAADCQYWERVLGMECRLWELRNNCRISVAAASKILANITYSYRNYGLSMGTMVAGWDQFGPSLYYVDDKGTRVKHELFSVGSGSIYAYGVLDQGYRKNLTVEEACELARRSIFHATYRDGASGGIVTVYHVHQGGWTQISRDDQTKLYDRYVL
In words: Trypanosoma cruzi proteasome chymotrypsin-like activity (TcProtChymo) assay. Note: in the data most compounds retested in dose-response had high values. The format is functional. The settings on record: 9.37 µM.

For another experiment, the species on record is Homo sapiens. Briefly: To identify inhibition of the IFN signalling (Jak-Stat) pathway via expression of an eGFP reporter gene under the control of an IFN-stimulated response element (ISRE) containing MxA promoter. The format is functional. The settings on record: 30 µM.
The target in experiment [7] is T4, Tyrosyl-tRNA synthetase, putative (Trypanosoma cruzi (strain CL Brener)) (UniProt Q4DSP6).
T4 sequence (whole entry): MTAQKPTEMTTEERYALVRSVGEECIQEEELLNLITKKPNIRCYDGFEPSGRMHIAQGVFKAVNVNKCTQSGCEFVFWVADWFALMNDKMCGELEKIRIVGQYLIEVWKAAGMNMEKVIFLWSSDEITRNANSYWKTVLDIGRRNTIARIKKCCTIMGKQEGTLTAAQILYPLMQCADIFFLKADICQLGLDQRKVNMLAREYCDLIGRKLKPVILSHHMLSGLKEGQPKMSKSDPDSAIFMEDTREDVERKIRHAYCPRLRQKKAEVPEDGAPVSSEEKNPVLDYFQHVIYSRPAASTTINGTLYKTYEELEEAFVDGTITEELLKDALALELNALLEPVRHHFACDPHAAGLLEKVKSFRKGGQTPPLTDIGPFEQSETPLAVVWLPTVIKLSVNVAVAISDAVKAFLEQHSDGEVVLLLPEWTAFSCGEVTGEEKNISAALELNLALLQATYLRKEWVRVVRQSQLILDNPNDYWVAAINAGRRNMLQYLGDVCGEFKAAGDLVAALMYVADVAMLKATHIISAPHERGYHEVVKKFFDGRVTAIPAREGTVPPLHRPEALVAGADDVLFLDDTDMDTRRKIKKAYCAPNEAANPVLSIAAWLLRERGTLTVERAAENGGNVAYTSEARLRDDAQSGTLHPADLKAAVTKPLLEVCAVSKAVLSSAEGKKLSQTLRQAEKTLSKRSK
Briefly: Trypanosoma cruzi tyrosyl tRNA synthetase (TcYRS) _High Tyrosine SOP. Note: in the data most compounds retested in dose-response had high values. The settings on record: 30 µM. The format is functional.

Experiment [8] concerns the target T4, Tyrosyl-tRNA synthetase, putative (Trypanosoma cruzi (strain CL Brener)). Briefly: Trypanosoma cruzi tyrosyl tRNA synthetase (TcYRS) SOP. The format is functional. Particulars: 30 µM.
In experiment [9] the target is Chromo domain-containing protein 1 (Saccharomyces cerevisiae (strain ATCC 204508 / S288c) (Baker's yeast)) (UniProt P32657). In words: ScCHD-1 Enzyme Inhibition Assay. Note: in the data most compounds retested in dose-response had high values. The settings on record: 30 µM. The format is functional.
Sequence of Chromo domain-containing protein 1 (Saccharomyces cerevisiae (strain ATCC 204508 / S288c) (Baker's yeast)) (P32657 whole entry, the tested form may be a part): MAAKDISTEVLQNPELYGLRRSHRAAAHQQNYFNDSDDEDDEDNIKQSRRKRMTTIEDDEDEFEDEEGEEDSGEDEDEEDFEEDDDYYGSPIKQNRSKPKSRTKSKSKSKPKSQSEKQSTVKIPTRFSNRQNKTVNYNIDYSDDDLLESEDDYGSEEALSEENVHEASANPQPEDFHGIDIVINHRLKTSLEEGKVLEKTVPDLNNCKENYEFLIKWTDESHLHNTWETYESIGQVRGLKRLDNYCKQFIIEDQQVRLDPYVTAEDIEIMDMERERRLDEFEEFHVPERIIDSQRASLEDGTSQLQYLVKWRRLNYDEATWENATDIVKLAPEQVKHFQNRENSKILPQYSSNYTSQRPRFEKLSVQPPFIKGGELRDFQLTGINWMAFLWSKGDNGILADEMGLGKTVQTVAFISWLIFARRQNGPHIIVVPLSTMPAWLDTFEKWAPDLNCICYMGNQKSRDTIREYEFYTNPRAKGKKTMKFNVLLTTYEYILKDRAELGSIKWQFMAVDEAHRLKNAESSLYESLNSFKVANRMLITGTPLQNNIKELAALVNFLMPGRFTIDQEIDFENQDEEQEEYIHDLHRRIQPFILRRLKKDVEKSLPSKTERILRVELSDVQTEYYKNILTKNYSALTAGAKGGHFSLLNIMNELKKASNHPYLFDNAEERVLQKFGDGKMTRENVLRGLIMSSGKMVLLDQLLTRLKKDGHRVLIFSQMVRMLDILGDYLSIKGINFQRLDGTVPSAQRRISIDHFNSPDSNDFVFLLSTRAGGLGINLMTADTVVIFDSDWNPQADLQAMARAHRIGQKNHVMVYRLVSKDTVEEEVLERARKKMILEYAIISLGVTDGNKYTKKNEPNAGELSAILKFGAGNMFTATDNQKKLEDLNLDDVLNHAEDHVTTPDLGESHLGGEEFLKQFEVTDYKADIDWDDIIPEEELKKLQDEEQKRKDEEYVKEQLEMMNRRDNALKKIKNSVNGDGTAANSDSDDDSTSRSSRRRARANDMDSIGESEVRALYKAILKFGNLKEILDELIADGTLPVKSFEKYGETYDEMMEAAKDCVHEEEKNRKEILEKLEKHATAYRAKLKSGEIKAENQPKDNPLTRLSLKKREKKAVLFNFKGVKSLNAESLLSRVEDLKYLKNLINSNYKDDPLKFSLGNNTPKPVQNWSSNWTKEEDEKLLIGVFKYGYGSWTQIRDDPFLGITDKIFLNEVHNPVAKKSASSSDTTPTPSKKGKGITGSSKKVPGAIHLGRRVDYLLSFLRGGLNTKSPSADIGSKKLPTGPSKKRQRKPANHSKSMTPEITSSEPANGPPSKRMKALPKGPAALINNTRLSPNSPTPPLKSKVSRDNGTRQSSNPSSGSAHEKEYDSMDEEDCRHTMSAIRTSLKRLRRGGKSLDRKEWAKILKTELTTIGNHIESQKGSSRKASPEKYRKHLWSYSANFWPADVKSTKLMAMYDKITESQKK

For some of these results: Results with a measured potency or affinity are listed apart.

Sequence of Protein translocase subunit SecA (Escherichia coli (strain K12)) (P10408 whole entry): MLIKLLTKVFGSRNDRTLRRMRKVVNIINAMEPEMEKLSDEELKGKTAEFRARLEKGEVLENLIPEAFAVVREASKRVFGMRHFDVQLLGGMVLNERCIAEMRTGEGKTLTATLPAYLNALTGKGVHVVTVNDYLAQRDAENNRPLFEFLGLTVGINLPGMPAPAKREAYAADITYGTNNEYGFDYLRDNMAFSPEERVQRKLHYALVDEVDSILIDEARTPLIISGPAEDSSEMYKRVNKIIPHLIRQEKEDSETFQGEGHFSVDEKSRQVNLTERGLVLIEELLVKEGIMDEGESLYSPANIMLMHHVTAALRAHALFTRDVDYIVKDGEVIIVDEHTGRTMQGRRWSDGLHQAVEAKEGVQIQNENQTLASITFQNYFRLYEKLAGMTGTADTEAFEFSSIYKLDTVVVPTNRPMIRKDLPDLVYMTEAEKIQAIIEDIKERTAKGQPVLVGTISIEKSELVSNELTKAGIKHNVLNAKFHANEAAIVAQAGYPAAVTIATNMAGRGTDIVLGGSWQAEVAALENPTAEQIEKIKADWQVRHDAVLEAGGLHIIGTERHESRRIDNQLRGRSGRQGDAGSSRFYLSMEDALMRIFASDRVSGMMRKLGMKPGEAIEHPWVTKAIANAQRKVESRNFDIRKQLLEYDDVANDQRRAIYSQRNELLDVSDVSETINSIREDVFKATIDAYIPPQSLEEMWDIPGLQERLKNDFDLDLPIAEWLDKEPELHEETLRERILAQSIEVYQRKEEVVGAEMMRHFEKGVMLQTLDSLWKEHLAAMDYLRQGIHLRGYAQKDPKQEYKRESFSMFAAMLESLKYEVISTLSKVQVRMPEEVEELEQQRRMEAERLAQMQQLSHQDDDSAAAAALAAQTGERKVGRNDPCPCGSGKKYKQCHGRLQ

For `Cn1cc(C(=O)NC2CCN(C(=O)NCCSC(F)(F)F)CC2)cn1`, the Percent Effect in experiment [1] was -1.89%; in [2], 13.9%; in experiment [3], 2.72%; in experiment [4] it was 2.15%; with Trypanosoma cruzi it was -1.13%; in experiment [5] it was -0.215%. Besides, the Percent Effect in experiment [6] is 13%; in the experiment listed under Homo sapiens, 8.82%; in experiment [7], 9.38%; in experiment [8], 17.7%; in [9], -19.9%.

For the molecule `COCCOCC(=O)Nc1ccc(Br)cc1F`, the Percent Effect is -4.21% in experiment [1]; 10.5% in experiment [2]; -1.83% in [3]; 4.08% in experiment [4]; 3.8% in the experiment on Trypanosoma cruzi; -5.92% in experiment [5]. Besides, the Percent Effect in experiment [6] is 1.63%; in the experiment listed under Homo sapiens, 9.23%; in [7] it was 1.06%; in experiment [8], 7.79%; in [9], -2.27%.

Take `CN(CC1COc2ccccc2O1)C(=O)NCCCn1ccnc1` (stereo unspecified): the Percent Effect was -1.25% in experiment [1]; 0% in experiment [2]; 12.1% in experiment [3]; -8.39% in [4]; -4.7% in the experiment with Trypanosoma cruzi; -3.06% in [5]. Moreover, the Percent Effect in experiment [6] is -0.835%; in the experiment filed under Homo sapiens, 27.3%; in experiment [7] it was -3.43%; in experiment [8], -7.32%; in experiment [9], 7.75%.

Regarding `Cc1cnn(CC2CCCN2C(=O)c2cccc(-n3cnnn3)c2)c1` (stereo unspecified), the Percent Effect in experiment [1] was -0.0058%; in experiment [2], 2.53%; in experiment [3] it was 6.56%; in experiment [4], 4.88%; in the experiment on Trypanosoma cruzi it was -1.79%; in experiment [5] it was 6.08%. Moreover, the Percent Effect is -0.573% in experiment [6]; 13.2% in the experiment filed under Homo sapiens; 2.46% in experiment [7]; 1.27% in experiment [8]; -1.78% in experiment [9].

As for `CCOCCN1CCN(Cc2cccc(C(=O)N(C)C)c2)CC1`, the Percent Effect in experiment [1] was -10.3%; in experiment [2] it was 0%; in [3] it was -8.88%; in experiment [4] it was 18%; in the experiment on Trypanosoma cruzi, 9.38%; in experiment [5], -2.03%. The Percent Effect in [6] was found to be 0%; in the experiment filed under Homo sapiens, 2.86%; in experiment [7] it was 6.93%; in experiment [8], 23.2%; in experiment [9] it was 46.2%.

In the case of `CN1N=C(C(=O)Nc2cc(F)ccc2OCC2CCCO2)CCC1=O` (stereo unspecified), the Percent Effect in experiment [1] was -1.5%; in experiment [2], -5.2%; in [3] it was 12%; in experiment [4], 2.24%; in the experiment on Trypanosoma cruzi, 7.3%; in experiment [5], -6.41%. Further, the Percent Effect was 6.25% in experiment [6]; -6.34% in the experiment filed under Homo sapiens; 1.94% in experiment [7]; 2.44% in experiment [8]; -8.4% in experiment [9].

As for `CCc1ccc(OCC(O)CN2CCN(S(C)(=O)=O)CC2)cc1` (stereo unspecified), the Percent Effect in experiment [1] is -7.02%; in experiment [2], 7.79%; in [3] it was 3.94%; in experiment [4], -12.9%; with Trypanosoma cruzi, -6.56%; in [5] it was -3.58%. For the same molecule, the Percent Effect in [6] was 3.96%; in the experiment listed under Homo sapiens it was 16%; in experiment [7], 0.952%; in experiment [8], 2.35%; in experiment [9], -21.6%.

For the molecule `CCN(C)c1ncnc2c1CCN(Cc1csc(C)n1)CC2`, the Percent Effect in experiment [1] is -0.747%; in [2] it was 8.11%; in experiment [3], 4.65%; in experiment [4] it was 2.61%; with Trypanosoma cruzi it was -1.07%; in experiment [5], 4.78%. For the same molecule, the Percent Effect was 25.1% in [6]; -16.4% in the experiment filed under Homo sapiens; 6.49% in experiment [7]; 15.4% in experiment [8]; -2.96% in experiment [9].

In the case of `Cc1nn(C)c(C)c1C1CCCN1C(=O)CCCn1cccn1` (stereo unspecified), the Percent Effect in [1] is 0.0877%; in [2] it was 0%; in experiment [3] it was 3.67%; in [4] it was -4.76%; in the experiment on Trypanosoma cruzi, -6.07%; in [5], 10.1%. For the same molecule, the Percent Effect in experiment [6] is -2.45%; in the experiment filed under Homo sapiens it was 9.1%; in [7], 0.493%; in experiment [8], -6.17%; in experiment [9] it was 1.61%.

On to `CC(Cn1cccn1)NCc1nc(-c2cccc(Cl)c2)no1` (stereo unspecified), for which the Percent Effect in experiment [1] is -2.57%; in experiment [2] it was -2.63%; in [3], 1.2%; in [4], 3.09%; in the experiment with Trypanosoma cruzi, 4.76%; in experiment [5], 0%. The Percent Effect was 5.33% in experiment [6]; 11.7% in the experiment listed under Homo sapiens; 3.45% in experiment [7]; 11.1% in experiment [8]; 2.72% in experiment [9].

On to `CC(C)C(Sc1nnnn1C1CC1)C(=O)NCc1cccnc1` (stereo unspecified), for which the Percent Effect in [1] is -3.26%; in experiment [2], 5.2%; in experiment [3], 3.52%; in experiment [4] it was -3.03%; with Trypanosoma cruzi, -5.24%; in experiment [5], 17.8%. The Percent Effect in [6] is 13.3%; in the experiment filed under Homo sapiens it was 27.7%; in experiment [7], 6.8%; in experiment [8], 19.5%; in experiment [9], -3.93%.

(Values after ChEMBL document CHEMBL3988442, “University of Dundee, Small-Polar-MMV Screening Library” (2021).)
